Compounds with a hit are over-represented: about 2.7% of the library has one in this group of screens.
ATXN2 expr inh – Primary qHTS for Inhibitors of ATXN expression; HEK-293 ATXN2-luciferase reporter, luminescence, 24 h; Potency, µM (highest dose often 57 µM), hits mostly inhibitors; actives 0.72% (n = 360,000); AID 1745845, 2022; also: nearly all actives have a fitted effect of over 55% in size
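ATXN2-luciferase reporter cells (luciferase flanked by upstream and downstream ATXN2 gene portions) were treated 24 h at 37 °C with compounds at up to 57 uM. SteadyGlo luminescence gave expression; GF-AFC fluorescence gave viability.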
TGFb inhibitor – qHTS for Inhibitors of TGF-b; HepG2 CAGA-GFP TGF-b/SMAD3 reporter, GFP fluorescence, 18 h; TGF-beta stimulated, 500 pg/mL final; Potency, µM (top dose mostly 46.1 µM), usual class: inhibitors; actives 1.2% (n = 410,000); AID 588855, 2011; also: nearly all actives have a fitted effect of over 65% in size
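First, reporter cells (HEPG2 CAGA-GFP) rested 2 h at 37 degrees C. Next, compounds were pinned in and TGF-beta added to 500 pg/mL final. After 18 h, GFP was imaged per cell and summed per well.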
ATXN viability – Viability Counterscreen for Primary qHTS for Inhibitors of ATXN expression; S2 cells (HEK-293 line with an ATXN2-luciferase reporter) viability, CellTiter-Fluor protease fluorescence, 24 h; Potency, µM (highest dose often 56.7 µM), actives largely listed as cytotoxic; actives 0.49% (n = 400,000); also: nearly all actives have a fitted effect of over 40% in size
12-LOX inh – Primary qHTS assay for inhibitors of human arachidonate 12S-lipoxygenase (ALOX12): Round 2; Polyunsaturated fatty acid lipoxygenase ALOX12 (Homo sapiens), P18054; purified 12hLO, xylenol orange hydroperoxide absorbance; Potency, µM (series often up to 108 µM), hits mostly inhibitors; actives 1.1% (n = 580,000); AID 1671190, 2021
Target sequence (P18054 whole entry, looked up): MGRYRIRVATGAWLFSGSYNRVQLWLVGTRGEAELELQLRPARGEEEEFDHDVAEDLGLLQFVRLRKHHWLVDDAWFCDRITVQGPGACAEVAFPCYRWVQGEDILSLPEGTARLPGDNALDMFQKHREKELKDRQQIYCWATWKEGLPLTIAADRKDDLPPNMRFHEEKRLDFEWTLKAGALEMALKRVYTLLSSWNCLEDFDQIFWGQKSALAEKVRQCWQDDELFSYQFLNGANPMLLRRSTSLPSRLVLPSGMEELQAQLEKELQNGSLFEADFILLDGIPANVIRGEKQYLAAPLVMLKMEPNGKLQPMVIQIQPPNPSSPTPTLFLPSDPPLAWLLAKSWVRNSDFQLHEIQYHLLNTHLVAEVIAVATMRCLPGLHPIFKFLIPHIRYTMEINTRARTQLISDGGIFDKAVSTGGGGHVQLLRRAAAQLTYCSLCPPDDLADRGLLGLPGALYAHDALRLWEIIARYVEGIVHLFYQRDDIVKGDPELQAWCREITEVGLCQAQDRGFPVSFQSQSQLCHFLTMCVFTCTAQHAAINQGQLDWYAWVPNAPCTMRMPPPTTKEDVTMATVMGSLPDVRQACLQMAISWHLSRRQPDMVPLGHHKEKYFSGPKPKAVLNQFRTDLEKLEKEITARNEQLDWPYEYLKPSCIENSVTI
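Purified human 12hLO at 150 nM in 25 mM Hepes, 0.01% Triton X-100, pH 7.0, preincubated 15 min at room temperature with compound. Reaction started with 40 uM arachidonic acid, 30 min at room temperature. Hydroperoxide measured by Fe-xylenol orange, 573/405 nm absorbance ratio.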
HepG2 viability – qHTS for Inhibitors of TGF-b: Cytotox Counterscreen; actives 0.76% (n = 410,000); HepG2 CAGA-GFP viability, ATP luminescence, 18 h; Potency, µM (series often up to 46.1 µM), usual class: cytotoxic; AID 588856, 2011
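CellTiter-Glo luminescence gave cytotoxicity after 18 hours at 37 degrees C. The cells were HepG2 CAGA-GFP in 1% FBS DMEM, stimulated with 500 pg/mL TGF-beta after compound addition. %Activity was normalised to no-cell wells (complete cell-killing) and DMSO (no toxicity), and curves were fitted and classified.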
Numbers stand for hits; ! = repeats disagree; [ ] = dose if it differs, or a comment. Calls follow the shape of the dose curve; as a rule, active = well fitted curve in the direction sought with a large enough effect; inconclusive = small, poorly fitted or top-dose-only effect, or another doubt; inactive = no such curve, though single readings can be large; an effect the other way counts as inactive or inconclusive.

Results for Cc1nn(-c2ccc3nncn3n2)c2c1C(c1ccccc1OCc1ccccc1)CC(=O)N2 (stereo not given) ?
12-LOX inh: inactive

What do the screens show for `COc1ccc(-c2c(C(F)(F)F)oc3cc(OCC(=O)OC(C)C)ccc3c2=O)cc1OC`?
12-LOX inh: inactive

How did CCOC(=O)c1ccc(NC(=O)CNC(=O)C23CC4CC(CC(C4)C2)C3)cc1 do in these assays?
ATXN2 expr inh: inactive; TGFb inhibitor: inactive; ATXN viability: inactive; 12-LOX inh: inactive; HepG2 viability: inactive

How did Cc1cccc(C2CC(c3ccccc3)=NN2c2ccc(S(N)(=O)=O)cc2)c1 (stereo not given) do in these assays?
ATXN2 expr inh: inconclusive; TGFb inhibitor: inconclusive; ATXN viability: inactive; 12-LOX inh: inconclusive; HepG2 viability: 11µM

What do the screens show for `CN(Cc1cccnc1)c1ccc2ncc(Nc3cccc(C(F)(F)F)c3)n2n1`?
12-LOX inh: inactive

How did CCCCCCN1C[C@H](n2cc(C3CC3)nn2)[C@@H](O)C[C@@H]1c1ccc(OC)cc1 do in these assays?
ATXN2 expr inh: inconclusive; TGFb inhibitor: inconclusive; ATXN viability: 25µM; 12-LOX inh: inconclusive; HepG2 viability: inactive

What do the screens show for `Cc1oc2c(O)c(O)ccc2c(=O)c1-c1ccc(Cl)cc1`?
ATXN2 expr inh: inactive; TGFb inhibitor: inactive; ATXN viability: inactive; 12-LOX inh: 5.62µM; HepG2 viability: inactive

What do the screens show for `O=C(O)CN1C(=O)/C(=C\C(Br)=C\c2ccccc2)SC1=S`?
ATXN2 expr inh: inconclusive; TGFb inhibitor: inconclusive; ATXN viability: inconclusive; 12-LOX inh: 35.5µM; HepG2 viability: inactive

What do the screens show for `COCC(=O)N1CCCN(CCc2ccccc2)c2ccccc21`?
12-LOX inh: inactive

Results for Cc1cc(Cl)ccc1OCCCc1n[nH]c(=S)n1Cc1ccco1 ?
12-LOX inh: 18µM

How did COc1ccccc1N1CCN(Cc2ccc(O)c3ncccc23)CC1 do in these assays?
ATXN2 expr inh: 3.55µM; TGFb inhibitor: inconclusive; ATXN viability: inconclusive; 12-LOX inh: inconclusive; HepG2 viability: inactive

Results for COc1ccc(-c2nc(Cn3c(SCc4ccc(C)cc4)nc4cccnc43)c(C)o2)cc1OC ?
TGFb inhibitor: 10µM; 12-LOX inh: inactive; HepG2 viability: inactive

Results for CCN1CCN(c2ncc3c(n2)CCN(Cc2ccc(Br)s2)C3)CC1 ?
ATXN2 expr inh: inactive; TGFb inhibitor: inactive; ATXN viability: inconclusive; 12-LOX inh: inconclusive; HepG2 viability: inactive

What do the screens show for `O=S(=O)(Nc1ccc(O)c2ccccc12)c1ccc(F)cc1`?
ATXN2 expr inh: 31.6µM; TGFb inhibitor: inconclusive; ATXN viability: inconclusive; 12-LOX inh: inconclusive; HepG2 viability: 5.01µM

What do the screens show for `COc1ccc(C(=O)Nc2ccc3ncccc3c2)cc1`?
ATXN2 expr inh: 20µM; TGFb inhibitor: inactive; ATXN viability: inactive; 12-LOX inh: inactive; HepG2 viability: inactive

Results for COc1ccc(-c2nnc(NC(=O)c3ccc(S(=O)(=O)N4COCC4(C)C)cc3)o2)cc1 ?
ATXN2 expr inh: inconclusive; TGFb inhibitor: inactive; ATXN viability: inactive; 12-LOX inh: inactive; HepG2 viability: inactive

How did Cc1cc(OCCCCCNCCO)cc(C)c1Cl do in these assays?
ATXN2 expr inh: inconclusive; TGFb inhibitor: inconclusive; ATXN viability: inactive; 12-LOX inh: inactive; HepG2 viability: 11µM

How did Cc1ccc(Nc2nc(COC(=O)c3ccc4c(c3)C(=O)N(c3ccccc3C)C4=O)cs2)cc1 do in these assays?
12-LOX inh: inactive

Results for Cc1ccc(C(=O)OCC(=O)N2CCOCC2)cc1 ?
ATXN2 expr inh: inactive; TGFb inhibitor: inactive; ATXN viability: inactive; 12-LOX inh: inactive; HepG2 viability: inactive

What do the screens show for `Cc1nn(CC(=O)NCc2ccco2)c(=O)c2nn(-c3ccccc3)c(C)c12`?
ATXN2 expr inh: inactive; TGFb inhibitor: inactive; ATXN viability: inactive; 12-LOX inh: inactive; HepG2 viability: inactive

Results for c1ccc2c(c1)ccn2-n1ccc2ccccc21 ?
TGFb inhibitor: 16µM; HepG2 viability: inactive

How did N#CCNC(=O)c1ccc(-c2ccnc(Nc3ccc(N4CCOCC4)cc3)n2)cc1 do in these assays?
ATXN2 expr inh: 19.3µM; 12-LOX inh: inactive

How did CCCCCCCCCCCCCC[N+](C)(C)Cc1ccccc1 do in these assays?
ATXN2 expr inh: 35.5µM; TGFb inhibitor: inconclusive; ATXN viability: 35.5µM; 12-LOX inh: inactive[22.9 µM]; HepG2 viability: inactive

Bioassay records from PubChem.
